Shiga toxin inh: A qHTS for Small Molecule Inhibitors of Shiga Toxin; 290,000 compounds, 9.2% hits; inhibition, % at 38.7 µM; Vero cells, Shiga toxin protein synthesis inhibition reporter; in the data active = inhibition mostly above about 28%, no sharp cut-off; inactive = mostly below about 43%
Cycloheximide cs: Cycloheximide Counterscreen for Small Molecule Inhibitors of Shiga Toxin | cell reporter, cycloheximide protein synthesis inhibition counterscreen | 300,000 compounds, 12% hits | AID 2314, 2010 | max response, %; in the data active = max response mostly above about 13%, no sharp cut-off; inactive = mostly below about 14%; also: read at 38.3 µM for the half of the compounds with a filed dose
LmPK inhibitor: qHTS Assay for Inhibitors of Leishmania Mexicana Pyruvate Kinase (LmPK); Q27686; purified LmPK, Kinase-Glo ATP luminescence, 1 h; Potency, µM (highest dose often 57.5 µM), most hits filed as inhibitors; 290,000 compounds, 0.37% hits; AID 1721, 2009
Target sequence (Q27686 whole entry, looked up): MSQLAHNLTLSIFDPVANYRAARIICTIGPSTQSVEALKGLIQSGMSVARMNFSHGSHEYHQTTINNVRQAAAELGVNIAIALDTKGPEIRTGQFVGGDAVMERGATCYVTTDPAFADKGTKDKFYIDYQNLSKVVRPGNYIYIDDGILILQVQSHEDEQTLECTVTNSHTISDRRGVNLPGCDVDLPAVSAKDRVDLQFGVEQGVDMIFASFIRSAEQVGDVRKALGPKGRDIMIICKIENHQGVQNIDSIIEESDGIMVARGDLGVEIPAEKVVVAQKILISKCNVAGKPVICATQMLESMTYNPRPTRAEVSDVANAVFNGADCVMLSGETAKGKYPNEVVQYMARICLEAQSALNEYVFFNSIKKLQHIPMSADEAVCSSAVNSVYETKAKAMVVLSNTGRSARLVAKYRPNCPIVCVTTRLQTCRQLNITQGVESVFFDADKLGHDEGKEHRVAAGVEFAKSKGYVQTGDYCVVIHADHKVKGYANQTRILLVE
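Kinase-Glo luminescence read after 1 h RT reaction of 0.1 nM LmPK with 0.5 mM PEP and 0.1 mM ADP. Activity scaled between uninhibited and enzyme-free controls.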
Pf growth 96h: Primary qHTS for delayed death inhibitors of the malarial parasite plastid, 96 hour incubation. P. falciparum luciferase reporter growth, 96 h. Potency, µM (top dose mostly 28.7 µM), hits mostly inhibitors. 320,000 compounds, 6.9% hits. AID 504834, 2011
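96 h incubation, 37 C, 5% CO2, of luciferase-reporter P. falciparum-infected RBCs (2% hematocrit, 0.05% parasitemia final) with test compounds; endpoint luminescence.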
Pf growth 48h: Primary qHTS for delayed death inhibitors of the malarial parasite plastid, 48 hour incubation; P. falciparum luciferase growth in erythrocytes, 48 h; Potency, µM (highest dose often 28.7 µM), usual class: inhibitors; 310,000 compounds, 5.9% hits
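Compounds are pin-transferred into medium, infected erythrocytes (2% hematocrit, 0.1% parasitemia final) are added, and plates sit one parasite generation at 37 C in 5% CO2. Detection reagent is then added and luminescence measured.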
Of the large screens only hits and unclear results are named; the others gave an inactive call. This is a sample that favours compounds with a hit; in the whole collection about 22% have one here. Unless noted, calls follow the shape of the dose curve; as a rule, active = well fitted inhibition curve with a large enough effect; inconclusive = small, poorly fitted or top-dose-only effect, or another doubt; inactive = no such curve, though single readings can be large or run the other way.

C[C@H]1c2cccc(O)c2C(O)=C2C(=O)[C@]3(O)C(O)=C(C(N)=O)C(=O)[C@@H](N(C)C)C3[C@@H](O)C21 (some centres undefined)	Pf growth 96h 0.415µM, Pf growth 48h 3.7µM (no result: Shiga toxin inh, Cycloheximide cs, LmPK inhibitor)
C1=C(CCNc2ncnc3nc[nH]c23)CCCC1	Shiga toxin inh 38, Cycloheximide cs 37, Pf growth 96h inconclusive, Pf growth 48h inconclusive
COC(=O)c1ccccc1NC(=O)C1CCCCC1C(=O)O (centres undefined)	Pf growth 96h inconclusive
CC1CC(C(F)(F)F)n2nc(C(=O)O)cc2N1 (centres undefined)	none (no result: Pf growth 96h)
CC(C)c1ccc(NC(=O)c2ccccc2NC(=O)C2CC=CCC2C(=O)O)cc1 (centres undefined)	Shiga toxin inh 60.2, Cycloheximide cs 33.4
Cc1ccc(NC(=O)NNC(=O)Cn2nc(-c3ccccc3)c(-c3ccccc3)c(C#N)c2=O)cc1	Pf growth 96h inconclusive, Pf growth 48h inconclusive
COc1cc(NC(=O)c2cccs2)c(C(=O)OCC(=O)c2cc(C)n(-c3ccc(F)cc3)c2C)cc1OC	Shiga toxin inh 98.0, Cycloheximide cs 123.1, Pf growth 96h 2.62µM
CC1CCCCN1CC(=O)Nc1sc2c(c1C#N)CCC2 (centres undefined)	none
CN(C)[C@@H]1C(=O)C(C(N)=O)=C(O)[C@]2(O)C(=O)C3=C(O)c4c(O)ccc(Cl)c4[C@](C)(O)[C@H]3C[C@@H]12	Pf growth 96h inconclusive (no result: Shiga toxin inh, Cycloheximide cs, LmPK inhibitor)
COc1cc(OC)cc(C(=O)Nc2ccc3c(c2)CCCN3C(=O)c2cccs2)c1	Pf growth 96h inconclusive, Pf growth 48h inconclusive
COc1cc(C2c3c(n[nH]c3C)C(=O)N2c2ccc(Br)cc2)ccc1O (centres undefined)	Cycloheximide cs 15.3
COc1ccc(NC(=O)CN(C)S(=O)(=O)c2ccc3c(c2)CC(C)N3C(C)=O)cc1OC (centres undefined)	none
CC(C)NC[C@H](O)COc1cccc2[nH]ccc12	none
O=C(N/C(=C/c1ccc(Cl)cc1)c1nc2ccccc2[nH]1)c1ccco1	none
COc1ccc(C(=O)OCC[N+]2(C)CCOCC2)cc1	Pf growth 96h inconclusive
C=CCc1ccccc1OCC(O)CNC1CCCC1 (centres undefined)	Pf growth 96h inconclusive, Pf growth 48h inconclusive
CC12C(=O)N(c3nccs3)C(=O)C1C1C=CC2C1 (centres undefined)	none
Cc1ccc(CS(=O)Cc2ccc(C(=O)NCCc3ccccc3)o2)cc1 (centres undefined)	none
O=C(Nc1ccc2c(c1)CCCN2C(=O)c1cccs1)c1ccccc1	Shiga toxin inh 36.3, Cycloheximide cs 35.9
CCn1cc(Br)c(C(=O)Nc2ccc(F)c(Cl)c2)n1	Shiga toxin inh 73, Cycloheximide cs 54
CCn1cc(CNCc2cn(C)nc2-c2ccc(C3CCCCC3)cc2)cn1	Pf growth 48h inconclusive
O=C(/C=C/c1ccco1)Nc1ccc(-c2nc3ccccc3[nH]2)cc1	Pf growth 96h 12µM, Pf growth 48h 4.1µM
CCOC(=O)c1ccc(NC(=O)c2nn(CC)cc2Br)cc1	Shiga toxin inh 53, Cycloheximide cs 35
COc1cc(NC(=O)c2cccs2)c(C(=O)OCC(=O)NC(=O)NCc2ccccc2)cc1OC	none (no result: Pf growth 48h)
COc1ccccc1N(CC(=O)NC1CCCCC1)S(=O)(=O)c1ccccc1	none
CCOc1cc(C2c3c(n[nH]c3C)C(=O)N2c2ccc(Br)cc2)ccc1O (centres undefined)	Shiga toxin inh 38.0, Cycloheximide cs 31.1, Pf growth 96h 13.1µM
O=C(CNC(=O)N1CC(=O)Nc2ccccc21)NCCc1ccc(Cl)cc1	Pf growth 96h inconclusive
CC(C)c1ccc(NC(=O)c2ccccc2NC(=O)C2CCCCC2C(=O)O)cc1 (centres undefined)	Shiga toxin inh 60.2, Cycloheximide cs 39.1
COc1ccc(C2=C/C(=C\c3ccccc3OC(C)=O)C(=O)O2)cc1	Shiga toxin inh 103, Cycloheximide cs 22
c1csc(CN2CCNCC2)c1	Pf growth 96h 10.4µM
Cc1cc(NS(C)(=O)=O)c(=O)n(Cc2cccc(F)c2)c1	Pf growth 96h 2.62µM
CC(C)(C)NC(=S)N1CCC(C(=O)c2ccc(F)cc2)CC1	Pf growth 96h inconclusive, Pf growth 48h inconclusive
O=C(Nc1ccc(-c2nc3ccccc3[nH]2)cc1)c1ccco1	Shiga toxin inh 109, Cycloheximide cs 43, LmPK inhibitor inconclusive
Clc1ccccc1CN1CCNCC1	Pf growth 96h 8.28µM
O=[N+]([O-])c1ccccc1CSc1nc2ccccc2o1	Shiga toxin inh 75, Cycloheximide cs 40
CCOC(=O)N1CCN(Cc2cccs2)CC1	none
CN(C)[C@@H]1C(=O)C(C(N)=O)=C(O)[C@]2(O)C(=O)C3=C(O)c4c(O)ccc(Cl)c4[C@H](O)[C@H]3C[C@@H]12	Pf growth 96h 3.38µM, Pf growth 48h 6.75µM (no result: Shiga toxin inh, Cycloheximide cs, LmPK inhibitor)
CC1(c2ccc3c(c2)OCCO3)NC(=O)N(CC(=O)Nc2ccccc2)C1=O (centres undefined)	Pf growth 96h inconclusive (no result: Shiga toxin inh, Cycloheximide cs, LmPK inhibitor)
CCOC(=O)c1cc2n(n1)C(C(F)(F)F)CC(C)N2 (centres undefined)	Cycloheximide cs 12 (no result: Pf growth 96h)
CCOC(=O)c1c(NC(=O)c2nn(CC)cc2Br)sc(C)c1C	Pf growth 48h inconclusive
CCC(C(=O)OCC(=O)NC(=O)c1ccccc1OC)c1ccccc1 (centres undefined)	none (no result: Shiga toxin inh, Cycloheximide cs, LmPK inhibitor)
c1ccc2c(CCNc3ncnc4nc[nH]c34)cccc2c1	Shiga toxin inh active, Cycloheximide cs 31
O=C(/C=C/c1ccc(OC(F)F)cc1)Nc1cccc(S(=O)(=O)N2CCOCC2)c1	Shiga toxin inh 41, Cycloheximide cs 25, Pf growth 96h inconclusive
CCC(=O)Nc1ccc(F)c(Cl)c1	none
Oc1c(Cl)cc(Cl)cc1CN1CCN(Cc2ccccc2)CC1	Cycloheximide cs 20.1, Pf growth 96h 0.738µM, Pf growth 48h 1.17µM

Bioassay records: PubChem BioAssay, National Center for Advancing Translational Sciences (NCATS)
